{
  "source": "paper PMC7826789",
  "about": "(International Journal of Molecular Sciences, 2021)",
  "data": [
    {"smiles": "O=C(Nc1n[nH]c2cc(-c3ccsc3)ccc12)C1CC1", "note": "[SB-732932]", "values": [
      {"measurement": "Kinases covered", "setting": "CDKL2", "value": "CDKL2"}
    ]},
    {"smiles": "Cn1ccc2ncnc(Oc3ccc(NC(=O)Nc4ccccc4)cc3)c21", "note": "[TPKI-69]", "values": [
      {"measurement": "Kinases covered", "setting": "CSF1R", "value": "CSF1R"}
    ]},
    {"smiles": "Cc1cn(-c2cc(NC(=O)c3ccc4c(c3)CN(c3cncnc3)C[C@@H]4C)cc(C(F)(F)F)c2)cn1", "note": "[D2202-1]", "values": [
      {"measurement": "Kinases covered", "setting": "DDR1", "value": "DDR1"}
    ]},
    {"smiles": "COc1cc(Nc2cnc(C#N)c(O[C@H](C)CN(C)C)n2)ncc1-c1cnn(C)c1", "note": "[CCT244747]", "values": [
      {"measurement": "Kinases covered", "setting": "CHEK1", "value": "CHEK1"}
    ]},
    {"smiles": "Cc1ccc(-n2nc(C(C)(C)C)cc2NC(=O)Nc2ccc(OCCN3CCOCC3)cc2)cc1", "note": "[BIRB0876BS]", "values": [
      {"measurement": "Kinases covered", "setting": "DDR1", "value": "DDR1"}
    ]},
    {"smiles": "CNC(=O)c1c(F)cccc1Nc1nc(Nc2cc3c(cc2OC)CCN3C(=O)CN(C)C)nc2[nH]ccc12", "note": "[GSK1838705]", "values": [
      {"measurement": "Kinases covered", "setting": "CLK1", "value": "CLK1"},
      {"measurement": "Kinases covered", "setting": "CLK2", "value": "CLK2"}
    ]},
    {"smiles": "O=C(Nc1ccccc1)Nc1cccc(Oc2ccc3nccn3n2)c1", "note": "[TPKI-39]", "values": [
      {"measurement": "Kinases covered", "setting": "CIT", "value": "CIT"},
      {"measurement": "Kinases covered", "setting": "CSF1R", "value": "CSF1R"},
      {"measurement": "Kinases covered", "setting": "DDR1", "value": "DDR1"}
    ]},
    {"smiles": "CNc1nc(Nc2ccc(C(=O)N3CCOCC3)cc2OC)nc2[nH]cc(Cl)c12", "note": "[JH-II-127]", "values": [
      {"measurement": "Kinases covered", "setting": "CHK2", "value": "CHK2"}
    ]},
    {"smiles": "NS(=O)(=O)c1ccc(N/N=C2\\C(=O)Nc3ccc(C(=O)NCCc4c[nH]cn4)cc32)cc1", "note": "[GW300660X]", "values": [
      {"measurement": "Kinases covered", "setting": "CLK2", "value": "CLK2"}
    ]},
    {"smiles": "C[C@@H]1CCN(C(=O)CC#N)C[C@@H]1N(C)c1ncnc2[nH]ccc12", "note": "[PFE-PKIS 25]", "values": [
      {"measurement": "Kinases covered", "setting": "DCLK3", "value": "DCLK3"}
    ]},
    {"smiles": "COC[C@@H](C)N[C@H]1CC[C@H](Nc2cc(-c3cccc(NCC4(C#N)CCOCC4)n3)c(Cl)cn2)CC1", "note": "[NVP-2]", "values": [
      {"measurement": "Kinases covered", "setting": "DYRK1A", "value": "DYRK1A"}
    ]}
  ]
}
